# Assay results from ChEMBL document CHEMBL3988442, “University of Dundee, Small-Polar-MMV Screening Library” (2021).
# The whole screen tested about 69,000 compounds, of which about 1,000 (1.4%) showed an effect of 50% or more. The entries come from a sample that favours strong results as a whole.
# Tested on: Leishmania donovani
# Assay: Leishmania intramacrophage assay
# Type: functional, organism-based
# Parameters: scale not given: in the data most compounds retested in dose-response had high values
structure (smiles),measurement,setting,value
Cn1ccnc1CN1CCCN(C(=O)c2ccc(O)nc2)CC1,Percent Effect,30 µM,25.73%
Cc1nc2sccn2c1CN(CCCN(C)C)Cc1ccco1.O=C(O)CC(O)(CC(=O)O)C(=O)O,Percent Effect,"30.3 µM, […]",41.01%
CC[C@@]1(O)CCN(C(=O)CCc2cnn(C)c2)C[C@H]1O,Percent Effect,"30.3 µM, […]",28.56%
COc1ccc(C(C)NCc2nnc(C)s2)cc1F (stereo not given),Percent Effect,"30.3 µM, […]",13.85%
COc1ccc(C(C)NCCC(N)=O)cc1F (stereo not given),Percent Effect,"30.3 µM, […]",52.68%
COc1ccc(C(C)NCCc2ccc(NC(C)=O)cc2)cc1F (stereo not given),Percent Effect,"30.3 µM, […]",23.19%
CCSc1cc(C(=O)NCCc2nnc(-c3ccco3)[nH]2)ccn1,Percent Effect,"30.3 µM, […]",-0.0887%
CN(CCn1nc2ccccn2c1=O)CC(=O)N(C)C1CCCCC1,Percent Effect,"30.3 µM, […]",4.76%
Cc1nc(N2CCCC2)ncc1-c1cc(O)nc(N2CCN(C)CC2)n1,Percent Effect,"30.3 µM, […]",59.07%
Cc1nc(N2CCCC2)ncc1-c1cc(O)nc(N2CCCC2)n1,Percent Effect,"30 µM, 30.03 µM",15.83%
Cc1nc(N2CCCC2)ncc1-c1cc(O)nc(N2CCCCC2)n1,Percent Effect,"30.3 µM, […]",-14.51%
CCCS(=O)(=O)NC(=O)c1sc(C2CCCC2)nc1C,Percent Effect,"30.3 µM, […]",11.93%
COCCNC(=O)C[C@@H]1COC[C@H]2CN(C(=O)C3CCOCC3)C[C@@H]12,Percent Effect,"30.3 µM, […]",11.97%
COCCNC(=O)C[C@@H]1COC[C@H]2CN(C(=O)c3cnccn3)C[C@@H]12,Percent Effect,"30 µM, 30.03 µM",9.909%
COCCNC(=O)C[C@@H]1COC[C@H]2CN(C(=O)COC)C[C@@H]12,Percent Effect,"30.3 µM, […]",51.2%
COC(=O)C(c1ccccc1)N(C)C(=O)c1ccnc(C)n1 (stereo not given),Percent Effect,30 µM,22.67%
Cc1ccccc1-n1ccc2nc(N3CCCC3)ncc2c1=O,Percent Effect,"30.3 µM, […]",13.99%
CS(=O)(=O)CC(=O)N(CCN1CCOCC1)Cc1ccco1,Percent Effect,"30.3 µM, […]",-78.1%
Cc1ccc2c(c1)C1(CCNCC1)CC2N1CCOCC1 (stereo not given),Percent Effect,"30.3 µM, […]",11.46%
COCCN1CCC2(CC1)CC(NCc1cncn1C)c1ccccc12.O=C(O)C(F)(F)F.O=C(O)C(F)(F)F (stereo not given),Percent Effect,"30.3 µM, […]",17.77%
COCCN1CCC2(CC1)CC(NCc1ccc(C)s1)c1ccccc12.O=C(O)C(F)(F)F.O=C(O)C(F)(F)F (stereo not given),Percent Effect,"30.3 µM, […]",59.95%
COCCN1CCC2(CC1)CC(NC(=O)COC)c1ccccc1O2.O=C(O)C(F)(F)F (stereo not given),Percent Effect,"30.3 µM, […]",15.07%
Cc1cccc(CNC2CC3(CCN(CCO)CC3)c3ccccc32)n1.O=C(O)C(F)(F)F.O=C(O)C(F)(F)F (stereo not given),Percent Effect,"30.3 µM, […]",9.361%
Cc1ccc(CNC2CC3(CCN(CCO)CC3)c3ccccc32)s1.O=C(O)C(F)(F)F.O=C(O)C(F)(F)F (stereo not given),Percent Effect,"30.3 µM, […]",81.48%
CCC(=O)N1CCC2(CC1)CC(N1CCOCC1)c1cc(C)ccc12.O=C(O)C(F)(F)F (stereo not given),Percent Effect,"30.3 µM, […]",12%
COCCN1CCC2(CC1)CC(NC(=O)CN(C)C)c1ccccc1O2.O=C(O)C(F)(F)F.O=C(O)C(F)(F)F (stereo not given),Percent Effect,"30.3 µM, […]",52.21%
COCCN1CCC2(CC1)CC(NC(=O)CC1CC1)c1ccccc1O2.O=C(O)C(F)(F)F (stereo not given),Percent Effect,"30.3 µM, […]",-12.69%
COCC(=O)NC1CC2(CCN(CCO)CC2)c2ccccc21.O=C(O)C(F)(F)F (stereo not given),Percent Effect,"30.3 µM, […]",8.463%
Cc1ccc2c(c1)C(N1CCOCC1)CC21CCNCC1 (stereo not given),Percent Effect,"30.3 µM, […]",55.92%
Cn1cncc1CNC1CC2(CCN(CC3CC3)CC2)c2ccccc21.O=C(O)C(F)(F)F.O=C(O)C(F)(F)F (stereo not given),Percent Effect,"30.3 µM, […]",22.11%
